Measured values reported in the supplement of paper PMC11732987, “Enantioselective OTUD7B fragment discovery through chemoproteomics screening and high-throughput optimisation” (Communications Chemistry, 2025).

Key:
Test in all cases: log2 ratio of Biotin-Ahx-Ub-VS probe labelling (fragment/DMSO); higher = less target engagement (more negative = stronger competition), active = hit call of the paper (q ≤ 0.05, log2 ratio ≤ -1)
Details in all cases: compound concentration: 200 uM; treatment time: 3 h
USP19 = target: T1, USP19 (UniProt O94966)
T1 sequence (whole entry): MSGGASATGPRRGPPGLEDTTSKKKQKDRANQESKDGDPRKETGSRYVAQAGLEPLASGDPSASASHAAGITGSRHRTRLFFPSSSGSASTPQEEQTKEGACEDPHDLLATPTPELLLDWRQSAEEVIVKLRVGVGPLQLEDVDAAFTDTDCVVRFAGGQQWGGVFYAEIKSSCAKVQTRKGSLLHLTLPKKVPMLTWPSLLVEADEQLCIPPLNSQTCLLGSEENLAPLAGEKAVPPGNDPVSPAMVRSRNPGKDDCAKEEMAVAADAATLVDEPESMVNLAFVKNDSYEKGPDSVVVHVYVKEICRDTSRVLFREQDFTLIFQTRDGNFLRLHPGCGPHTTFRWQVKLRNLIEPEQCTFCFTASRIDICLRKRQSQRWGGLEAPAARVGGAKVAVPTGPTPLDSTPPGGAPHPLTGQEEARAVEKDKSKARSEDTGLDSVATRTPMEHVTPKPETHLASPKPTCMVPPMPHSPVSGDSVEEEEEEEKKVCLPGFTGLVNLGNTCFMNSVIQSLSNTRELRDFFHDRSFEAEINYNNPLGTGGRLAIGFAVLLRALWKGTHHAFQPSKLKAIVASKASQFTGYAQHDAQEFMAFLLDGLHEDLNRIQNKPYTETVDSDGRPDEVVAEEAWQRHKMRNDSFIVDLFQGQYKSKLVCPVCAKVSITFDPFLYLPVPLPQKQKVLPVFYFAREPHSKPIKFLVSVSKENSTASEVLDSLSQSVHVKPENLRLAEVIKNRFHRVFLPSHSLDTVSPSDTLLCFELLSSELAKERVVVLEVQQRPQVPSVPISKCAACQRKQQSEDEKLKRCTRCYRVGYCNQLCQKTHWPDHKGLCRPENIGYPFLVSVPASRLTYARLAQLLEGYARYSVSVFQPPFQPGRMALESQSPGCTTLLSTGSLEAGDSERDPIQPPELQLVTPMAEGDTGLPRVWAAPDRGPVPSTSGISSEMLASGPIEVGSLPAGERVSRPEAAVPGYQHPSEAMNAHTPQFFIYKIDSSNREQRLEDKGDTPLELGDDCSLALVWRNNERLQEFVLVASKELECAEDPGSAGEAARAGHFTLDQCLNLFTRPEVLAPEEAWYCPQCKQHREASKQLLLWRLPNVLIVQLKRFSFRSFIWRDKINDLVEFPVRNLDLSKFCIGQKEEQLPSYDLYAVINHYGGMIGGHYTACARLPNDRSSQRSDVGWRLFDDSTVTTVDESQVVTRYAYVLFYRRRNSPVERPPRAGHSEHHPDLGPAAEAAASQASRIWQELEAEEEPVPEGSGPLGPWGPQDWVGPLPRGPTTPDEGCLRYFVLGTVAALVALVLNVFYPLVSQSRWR
Procedure, shortened: (§1)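 Average log2 ratios of fragment over vehicle were obtained by unpaired t-test from global-median-normalised Spectronaut label-free quantities. Proteins with ≥2 unique peptides were included. HEK293T lysate (495 µg per sample) was treated in triplicate with fragment at 200 µM or vehicle for 3 h, then with Biotin-Ahx-Ub-VS at 0.5 µM final for 1 h, and labelled DUBs were NeutrAvidin-enriched and run by diaPASEF LC-MS/MS.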

USP24 = USP24 (UniProt Q9UPU5)
Procedure, shortened: as §1

USP25 = target: T2, USP25 (UniProt Q9UHP3)
T2 sequence (whole entry): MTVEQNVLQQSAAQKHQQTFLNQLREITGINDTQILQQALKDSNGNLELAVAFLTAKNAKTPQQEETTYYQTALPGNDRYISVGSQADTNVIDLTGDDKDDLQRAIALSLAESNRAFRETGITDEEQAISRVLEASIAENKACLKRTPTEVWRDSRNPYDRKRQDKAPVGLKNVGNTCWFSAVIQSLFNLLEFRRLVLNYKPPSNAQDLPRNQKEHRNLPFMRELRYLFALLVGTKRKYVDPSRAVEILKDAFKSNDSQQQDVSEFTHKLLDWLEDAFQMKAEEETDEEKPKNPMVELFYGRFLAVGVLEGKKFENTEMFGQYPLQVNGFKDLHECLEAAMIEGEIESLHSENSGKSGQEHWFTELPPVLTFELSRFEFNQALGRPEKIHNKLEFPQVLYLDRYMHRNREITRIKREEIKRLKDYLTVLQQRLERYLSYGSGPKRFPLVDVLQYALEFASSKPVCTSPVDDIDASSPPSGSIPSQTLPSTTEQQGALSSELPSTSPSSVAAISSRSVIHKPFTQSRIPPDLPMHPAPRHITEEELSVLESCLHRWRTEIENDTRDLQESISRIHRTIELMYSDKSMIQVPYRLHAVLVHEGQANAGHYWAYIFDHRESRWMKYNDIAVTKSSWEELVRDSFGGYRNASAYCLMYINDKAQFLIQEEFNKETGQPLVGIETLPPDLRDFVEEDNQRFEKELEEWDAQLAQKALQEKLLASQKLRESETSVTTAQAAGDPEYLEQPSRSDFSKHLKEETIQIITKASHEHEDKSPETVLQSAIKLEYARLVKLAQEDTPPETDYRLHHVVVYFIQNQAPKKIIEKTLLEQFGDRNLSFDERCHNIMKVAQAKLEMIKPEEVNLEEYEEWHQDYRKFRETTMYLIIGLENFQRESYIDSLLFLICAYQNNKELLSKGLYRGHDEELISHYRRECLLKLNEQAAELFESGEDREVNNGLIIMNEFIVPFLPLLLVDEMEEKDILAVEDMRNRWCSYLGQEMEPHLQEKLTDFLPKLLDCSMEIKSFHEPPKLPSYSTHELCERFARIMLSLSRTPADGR
Procedure, shortened: as §1

USP28 = target: T3, USP28 (UniProt Q96RU2)
T3 sequence (whole entry): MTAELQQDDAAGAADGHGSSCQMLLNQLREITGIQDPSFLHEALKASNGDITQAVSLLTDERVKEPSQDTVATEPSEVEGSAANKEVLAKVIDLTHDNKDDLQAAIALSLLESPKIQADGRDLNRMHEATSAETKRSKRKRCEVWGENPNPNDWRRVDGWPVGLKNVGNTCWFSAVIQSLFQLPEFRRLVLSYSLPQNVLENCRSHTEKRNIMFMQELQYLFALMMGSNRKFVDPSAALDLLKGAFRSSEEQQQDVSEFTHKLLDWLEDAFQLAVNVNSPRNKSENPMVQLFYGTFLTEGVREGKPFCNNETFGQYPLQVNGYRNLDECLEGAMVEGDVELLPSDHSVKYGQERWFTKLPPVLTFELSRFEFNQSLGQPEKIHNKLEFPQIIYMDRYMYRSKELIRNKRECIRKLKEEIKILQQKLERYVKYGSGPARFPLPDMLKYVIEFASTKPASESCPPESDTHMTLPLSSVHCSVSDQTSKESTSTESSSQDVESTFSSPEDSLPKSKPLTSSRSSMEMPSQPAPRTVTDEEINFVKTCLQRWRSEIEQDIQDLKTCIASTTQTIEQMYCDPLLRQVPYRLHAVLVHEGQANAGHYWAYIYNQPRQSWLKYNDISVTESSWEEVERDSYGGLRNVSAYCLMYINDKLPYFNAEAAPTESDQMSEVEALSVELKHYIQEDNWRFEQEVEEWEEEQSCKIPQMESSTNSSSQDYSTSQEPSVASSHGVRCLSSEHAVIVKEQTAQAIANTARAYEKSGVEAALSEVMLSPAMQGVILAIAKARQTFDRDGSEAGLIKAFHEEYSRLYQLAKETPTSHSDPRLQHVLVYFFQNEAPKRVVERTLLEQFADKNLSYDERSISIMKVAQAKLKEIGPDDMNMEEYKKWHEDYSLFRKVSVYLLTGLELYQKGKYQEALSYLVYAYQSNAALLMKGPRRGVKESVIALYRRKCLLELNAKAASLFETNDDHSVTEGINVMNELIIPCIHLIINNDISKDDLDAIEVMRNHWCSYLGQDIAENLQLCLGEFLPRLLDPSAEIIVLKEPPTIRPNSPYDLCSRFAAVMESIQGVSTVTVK
Procedure, shortened: as §1

Measured: log2 ratio of Biotin-Ahx-Ub-VS probe labelling

USP24, sequence (Q9UPU5 whole entry): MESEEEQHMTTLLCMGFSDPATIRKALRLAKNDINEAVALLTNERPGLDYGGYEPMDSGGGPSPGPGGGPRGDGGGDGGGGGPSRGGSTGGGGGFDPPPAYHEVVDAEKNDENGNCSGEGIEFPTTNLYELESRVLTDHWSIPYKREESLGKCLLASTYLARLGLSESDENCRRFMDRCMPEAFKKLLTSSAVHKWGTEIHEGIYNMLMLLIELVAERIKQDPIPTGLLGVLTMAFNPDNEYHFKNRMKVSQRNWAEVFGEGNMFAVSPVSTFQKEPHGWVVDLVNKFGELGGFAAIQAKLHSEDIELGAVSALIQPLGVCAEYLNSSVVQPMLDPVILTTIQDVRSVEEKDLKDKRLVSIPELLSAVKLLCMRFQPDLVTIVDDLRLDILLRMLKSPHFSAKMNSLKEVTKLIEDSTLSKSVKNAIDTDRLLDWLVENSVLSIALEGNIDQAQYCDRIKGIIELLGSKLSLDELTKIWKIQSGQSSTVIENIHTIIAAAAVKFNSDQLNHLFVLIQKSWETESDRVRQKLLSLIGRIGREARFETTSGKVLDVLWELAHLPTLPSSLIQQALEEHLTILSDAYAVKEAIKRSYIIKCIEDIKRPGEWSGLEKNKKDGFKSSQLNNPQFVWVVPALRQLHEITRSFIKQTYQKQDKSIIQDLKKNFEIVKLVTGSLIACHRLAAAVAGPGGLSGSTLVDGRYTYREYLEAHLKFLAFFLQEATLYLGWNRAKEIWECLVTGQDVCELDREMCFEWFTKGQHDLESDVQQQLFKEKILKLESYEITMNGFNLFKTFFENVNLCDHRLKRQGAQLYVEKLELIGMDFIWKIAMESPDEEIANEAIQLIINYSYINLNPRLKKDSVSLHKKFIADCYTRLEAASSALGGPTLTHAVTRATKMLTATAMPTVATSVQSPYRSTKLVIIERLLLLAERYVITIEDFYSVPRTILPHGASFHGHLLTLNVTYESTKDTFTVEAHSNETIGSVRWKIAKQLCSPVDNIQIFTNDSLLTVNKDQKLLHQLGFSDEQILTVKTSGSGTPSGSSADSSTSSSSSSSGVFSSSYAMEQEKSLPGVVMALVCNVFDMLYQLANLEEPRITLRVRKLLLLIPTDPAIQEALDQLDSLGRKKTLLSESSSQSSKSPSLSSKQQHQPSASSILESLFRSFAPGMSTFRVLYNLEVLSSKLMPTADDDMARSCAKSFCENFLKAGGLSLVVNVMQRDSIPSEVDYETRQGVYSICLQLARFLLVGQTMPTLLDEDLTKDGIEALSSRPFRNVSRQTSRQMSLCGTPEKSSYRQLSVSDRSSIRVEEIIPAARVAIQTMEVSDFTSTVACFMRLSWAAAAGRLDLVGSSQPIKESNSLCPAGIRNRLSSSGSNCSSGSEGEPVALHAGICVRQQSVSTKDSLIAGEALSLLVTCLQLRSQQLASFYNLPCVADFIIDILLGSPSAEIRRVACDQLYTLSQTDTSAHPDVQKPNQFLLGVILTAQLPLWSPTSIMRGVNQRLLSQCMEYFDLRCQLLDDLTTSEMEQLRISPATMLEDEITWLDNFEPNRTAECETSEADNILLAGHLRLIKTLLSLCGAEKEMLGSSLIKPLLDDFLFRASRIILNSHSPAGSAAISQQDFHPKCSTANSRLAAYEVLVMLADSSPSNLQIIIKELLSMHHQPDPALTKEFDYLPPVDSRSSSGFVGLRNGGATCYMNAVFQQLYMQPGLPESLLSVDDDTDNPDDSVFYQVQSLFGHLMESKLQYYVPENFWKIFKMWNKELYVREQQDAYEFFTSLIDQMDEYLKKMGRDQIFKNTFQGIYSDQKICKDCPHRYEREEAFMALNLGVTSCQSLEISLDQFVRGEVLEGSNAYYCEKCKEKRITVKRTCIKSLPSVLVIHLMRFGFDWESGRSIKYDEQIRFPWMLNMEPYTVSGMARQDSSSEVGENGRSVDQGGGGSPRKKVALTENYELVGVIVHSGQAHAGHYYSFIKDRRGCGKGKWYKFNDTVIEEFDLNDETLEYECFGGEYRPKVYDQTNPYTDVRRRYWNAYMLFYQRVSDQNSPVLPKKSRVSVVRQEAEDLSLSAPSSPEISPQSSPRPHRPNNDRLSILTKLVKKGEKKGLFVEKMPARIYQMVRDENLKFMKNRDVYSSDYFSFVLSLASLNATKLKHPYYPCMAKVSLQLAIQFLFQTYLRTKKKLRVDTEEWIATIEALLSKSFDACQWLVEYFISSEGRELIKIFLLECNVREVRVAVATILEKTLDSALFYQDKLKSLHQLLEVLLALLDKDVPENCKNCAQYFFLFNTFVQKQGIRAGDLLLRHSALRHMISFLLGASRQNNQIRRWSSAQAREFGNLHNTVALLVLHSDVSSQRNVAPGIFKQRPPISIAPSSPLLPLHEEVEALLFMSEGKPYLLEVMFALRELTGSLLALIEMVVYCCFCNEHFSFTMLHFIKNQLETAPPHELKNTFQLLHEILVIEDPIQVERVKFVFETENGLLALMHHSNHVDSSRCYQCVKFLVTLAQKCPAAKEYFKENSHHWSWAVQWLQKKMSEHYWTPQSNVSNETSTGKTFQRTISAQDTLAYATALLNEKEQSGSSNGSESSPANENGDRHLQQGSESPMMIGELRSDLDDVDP

Cc1nnc(C(NC(=O)CCl)c2ccccc2)n1C (centres undefined)
inactive: USP19 0.626 | USP24 0.636 | USP25 0.465 | USP28 0.507
